Assay results taken from PubChem BioAssay (NCI).
This is part of a sample that, as a whole, favours compounds with a hit. Of some 83,000 tested, about 20% had one in any assay.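 Growth was measured after 48 h exposure to one concentration of compound in 96-well plates. Values under 10 count as active.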 Active and inactive are the calls of the source.

Legend:
Experiment in all cases: NCI-60 one-dose screen, 48 h (100 = growth as untreated, 0 = no growth, -100 = all killed)
Conditions in all cases: 10 µM unless noted
NCI-H23 lung = system: NCI-H23 lung
NCI-H226 lung = system: NCI-H226 lung
NCI-H322M lung = system: NCI-H322M lung
HOP-62 NSCLC = system: HOP-62 NSCLC
NCI-H460 lung = system: NCI-H460 lung
HOP-92 NSCLC = system: HOP-92 NSCLC
NCI-H522 lung = system: NCI-H522 lung
A549/ATCC NSCLC = system: A549/ATCC NSCLC
786-0 renal = system: 786-0 renal
COLO 205 colon = system: COLO 205 colon
DU-145 prostate = system: DU-145 prostate
K-562 leukemia = system: K-562 leukemia
MALME-3M melanoma = system: MALME-3M melanoma
MDA-MB-231 breast = system: MDA-MB-231 breast
RXF 393 renal = system: RXF 393 renal
SF-268 CNS = system: SF-268 CNS
SF-295 CNS = system: SF-295 CNS
SF-539 CNS = system: SF-539 CNS
UACC-257 melanoma = system: UACC-257 melanoma
M14 melanoma = system: M14 melanoma

Measured: growth

S=C(Nc1ccc(Cl)cc1)c1ccccn1
inactive: NCI-H23 lung 83% | NCI-H226 lung 88.1% | NCI-H322M lung 97.2% | HOP-62 NSCLC 78.3% | NCI-H460 lung 101% | HOP-92 NSCLC 77.1% | NCI-H522 lung 73.7% | A549/ATCC NSCLC 88.9% | 786-0 renal 93.2% | COLO 205 colon 110% | DU-145 prostate 105% | K-562 leukemia 90% | MALME-3M melanoma 85.2% | MDA-MB-231 breast 93.1% | RXF 393 renal 97.8% | SF-268 CNS 96.5% | SF-295 CNS 91.4% | SF-539 CNS 102% | UACC-257 melanoma 91.1% | M14 melanoma 103%

N#Cc1ccc(N2Cc3cc(Cl)ccc3OC3=C2C(=O)N(Cc2ccc(F)cc2)C3=O)cc1
inactive: NCI-H226 lung 92.6% | NCI-H322M lung 96.3% | HOP-62 NSCLC 52% | NCI-H460 lung 23.6% | A549/ATCC NSCLC 68.5% | SF-295 CNS 66.6%
active: NCI-H23 lung 3.56% | HOP-92 NSCLC -64.1% | NCI-H522 lung -63.2% | 786-0 renal -90.5% | COLO 205 colon -73.5% | DU-145 prostate -91.8% | K-562 leukemia -21.6% | MALME-3M melanoma -72.3% | MDA-MB-231 breast -0.424% | RXF 393 renal -56.8% | SF-268 CNS -58.4% | SF-539 CNS -65.7% | UACC-257 melanoma -64% | M14 melanoma -68.4%

COc1cc2c(cc1OCCCOc1cc3c(cc1OC)C(=O)N1CC(F)(F)C[C@H]1C=N3)N=C[C@@H]1CC(F)(F)CN1C2=O
active: NCI-H23 lung 5.01% | NCI-H226 lung -20.1% | NCI-H460 lung 7.32% | HOP-92 NSCLC -35.4% | NCI-H522 lung -26.4% | 786-0 renal -22.8% | COLO 205 colon 3.85% | K-562 leukemia 9.11% | MALME-3M melanoma -57.6% | RXF 393 renal -65.5% | SF-295 CNS 8.54% | SF-539 CNS -27.9% | M14 melanoma -0.895%
inactive: NCI-H322M lung 29% | HOP-62 NSCLC 11.1% | A549/ATCC NSCLC 36.1% | DU-145 prostate 17% | MDA-MB-231 breast 16% | SF-268 CNS 30.4% | UACC-257 melanoma 34.9%

CCCCN(CCCC)CC(CN(CC)CC)OC(=O)Nc1ccccc1 (stereo not given)
inactive: NCI-H23 lung 72.2% | NCI-H226 lung 103% | NCI-H322M lung 85% | HOP-62 NSCLC 75.4% | NCI-H460 lung 105% | HOP-92 NSCLC 75% | NCI-H522 lung 74.7% | A549/ATCC NSCLC 92.9% | 786-0 renal 83% | COLO 205 colon 79.6% | DU-145 prostate 99.9% | K-562 leukemia 76% | MALME-3M melanoma 90.3% | MDA-MB-231 breast 69.7% | RXF 393 renal 95.1% | SF-268 CNS 94.9% | SF-295 CNS 77.5% | SF-539 CNS 94.4% | UACC-257 melanoma 111% | M14 melanoma 80.9%

C#C[C@@]1(O)[C@@H](CO)O[C@@H](n2ccc3c(N)ncnc32)[C@@H]1O
inactive: NCI-H322M lung 14.5% | UACC-257 melanoma 17.3%
active: NCI-H23 lung -20.7% | NCI-H226 lung -54.4% | HOP-62 NSCLC 4.56% | NCI-H460 lung 0.612% | HOP-92 NSCLC -15.8% | NCI-H522 lung -18.4% | A549/ATCC NSCLC -19.4% | 786-0 renal 4.14% | COLO 205 colon -55.2% | DU-145 prostate 3.75% | K-562 leukemia 4.79% | MALME-3M melanoma -13.2% | MDA-MB-231 breast -14.7% | RXF 393 renal -33.6% | SF-268 CNS 9.98% | SF-295 CNS 5.82% | SF-539 CNS 8.04% | M14 melanoma -38.6%

Clc1ccc2c(NCCCNC3CCCCC3)ccnc2c1
inactive: NCI-H23 lung 112% | NCI-H226 lung 108% | NCI-H322M lung 101% | HOP-62 NSCLC 91.1% | NCI-H460 lung 104% | HOP-92 NSCLC 80.4% | NCI-H522 lung 107% | A549/ATCC NSCLC 120% | 786-0 renal 68.5% | COLO 205 colon 93.5% | DU-145 prostate 101% | K-562 leukemia 70.3% | MALME-3M melanoma 116% | MDA-MB-231 breast 94.1% | RXF 393 renal 82.6% | SF-268 CNS 103% | SF-295 CNS 55.1% | SF-539 CNS 101% | UACC-257 melanoma 107% | M14 melanoma 89.8%

COc1cc(C2=N/C(=C\c3cc4ccccc4nc3Oc3ccccc3)C(=O)N2C(=N)N)cc(OC)c1OC
inactive: NCI-H23 lung 71% | NCI-H226 lung 18.7% | NCI-H322M lung 55.4% | NCI-H460 lung 52.1% | HOP-92 NSCLC 27.9% | NCI-H522 lung 60.3% | A549/ATCC NSCLC 77.1% | 786-0 renal 28.6% | COLO 205 colon 90.4% | DU-145 prostate 80.4% | K-562 leukemia 82.3% | MALME-3M melanoma 57.8% | MDA-MB-231 breast 42.4% | RXF 393 renal 42% | SF-268 CNS 30.7% | SF-295 CNS 55.1% | SF-539 CNS 33.4% | UACC-257 melanoma 76.4% | M14 melanoma 74.2%
active: HOP-62 NSCLC -0.576%

COc1ccc2nc(-c3ccc(OC)c(OC)c3)cc(-c3nnc(SCC(=O)Nc4ccc(/C(C)=N\O)cc4)n3-c3ccccc3)c2c1
inactive: NCI-H23 lung 91.5% | NCI-H226 lung 74.6% | NCI-H322M lung 84.5% | HOP-62 NSCLC 87.9% | NCI-H460 lung 89.6% | HOP-92 NSCLC 61.6% | NCI-H522 lung 42% | A549/ATCC NSCLC 70.7% | 786-0 renal 88.5% | COLO 205 colon 112% | DU-145 prostate 83.1% | K-562 leukemia 63.5% | MALME-3M melanoma 110% | MDA-MB-231 breast 40.2% | RXF 393 renal 79.1% | SF-268 CNS 78.1% | SF-295 CNS 92.9% | SF-539 CNS 81.3% | UACC-257 melanoma 88% | M14 melanoma 92.1%

Cc1c(Cl)cccc1NC(=O)c1sc2nc3c(cc2c1N)COCC3
inactive: NCI-H23 lung 36.4% | NCI-H226 lung 76.1% | NCI-H322M lung 60.6% | HOP-62 NSCLC 24.5% | NCI-H460 lung 15.6% | HOP-92 NSCLC 36.3% | NCI-H522 lung 17.3% | A549/ATCC NSCLC 45.9% | 786-0 renal 25.9% | COLO 205 colon 24.1% | DU-145 prostate 33% | K-562 leukemia 13% | MALME-3M melanoma 59.4% | MDA-MB-231 breast 49% | RXF 393 renal 13.1% | SF-268 CNS 47.4% | SF-295 CNS 12.9% | SF-539 CNS 11.4% | UACC-257 melanoma 47.3% | M14 melanoma 10.8%

O=[N+]([O-])c1cccc(CN(Cc2cccc([N+](=O)[O-])c2O)c2ccccc2)c1O
inactive: NCI-H23 lung 58.4% | NCI-H226 lung 83.2% | NCI-H322M lung 60.1% | HOP-62 NSCLC 78.4% | NCI-H460 lung 80.1% | HOP-92 NSCLC 54.5% | NCI-H522 lung 63.9% | A549/ATCC NSCLC 71% | 786-0 renal 51.1% | COLO 205 colon 78% | DU-145 prostate 94.3% | K-562 leukemia 60.5% | MALME-3M melanoma 87.2% | MDA-MB-231 breast 68.8% | RXF 393 renal 88.6% | SF-268 CNS 89.4% | SF-295 CNS 66.6% | SF-539 CNS 94.7% | UACC-257 melanoma 93.3% | M14 melanoma 67.6%

O=C(O)c1ccc(-n2cc(/C=N/Nc3ccc(Cl)cc3Cl)c(-c3ccccc3)n2)cc1
inactive: NCI-H23 lung 84.5% | NCI-H226 lung 88.6% | NCI-H322M lung 103% | HOP-62 NSCLC 92.2% | NCI-H460 lung 102% | HOP-92 NSCLC 106% | NCI-H522 lung 78% | A549/ATCC NSCLC 97.1% | 786-0 renal 97.5% | COLO 205 colon 96.7% | DU-145 prostate 93.6% | K-562 leukemia 87.8% | MALME-3M melanoma 92.3% | MDA-MB-231 breast 81.7% | RXF 393 renal 97.9% | SF-268 CNS 81.8% | SF-295 CNS 74.7% | SF-539 CNS 82% | UACC-257 melanoma 116% | M14 melanoma 88.1%

COc1ccc(-c2[nH]c3ccccc3c2C=C(C#N)C#N)cc1
active: NCI-H23 lung 2.52% | NCI-H460 lung 6.67% | HOP-92 NSCLC -17.2% | NCI-H522 lung -48.5% | A549/ATCC NSCLC 5.94% | COLO 205 colon -8.28% | DU-145 prostate -10.1% | K-562 leukemia -5.54% | RXF 393 renal 3.79% | SF-295 CNS -50.4% | SF-539 CNS -26.8% | M14 melanoma 1.05%
inactive: NCI-H226 lung 25.8% | NCI-H322M lung 52.1% | HOP-62 NSCLC 32.2% | 786-0 renal 14.9% | MALME-3M melanoma 87.4% | MDA-MB-231 breast 17.6% | SF-268 CNS 25.1% | UACC-257 melanoma 54.2%

Cc1cc(Nc2nc(SCc3ccc(C(=O)Nc4ccc(F)cc4N)cc3)nn3cccc23)n[nH]1
inactive: NCI-H23 lung 42.8% | NCI-H226 lung 51.6% | NCI-H322M lung 52.8% | HOP-62 NSCLC 23.4% | HOP-92 NSCLC 53.6% | A549/ATCC NSCLC 30.8% | 786-0 renal 44.1% | DU-145 prostate 20.1% | MALME-3M melanoma 53.7% | MDA-MB-231 breast 22.8% | RXF 393 renal 23.5% | SF-268 CNS 28.2% | SF-295 CNS 18% | UACC-257 melanoma 67.6% | M14 melanoma 38.9%
active: NCI-H460 lung 9.98% | NCI-H522 lung -14.8% | COLO 205 colon -39.9% | K-562 leukemia 7.36% | SF-539 CNS 8.82%

C=C1C(=O)O[C@H]2[C@H]1CC/C(COC(=O)c1cn(C)c3ccccc13)=C\CC[C@@]1(C)O[C@@H]21
inactive: NCI-H23 lung 22.5% | NCI-H322M lung 85.2% | HOP-62 NSCLC 32.4% | NCI-H460 lung 39.7% | A549/ATCC NSCLC 51.4% | SF-295 CNS 63.8%
active: NCI-H226 lung -36.5% | HOP-92 NSCLC -57.9% | NCI-H522 lung -85.1% | 786-0 renal -63% | COLO 205 colon -80.4% | DU-145 prostate -72.4% | K-562 leukemia 0.396% | MALME-3M melanoma -60.3% | MDA-MB-231 breast -49% | RXF 393 renal -87.8% | SF-268 CNS -8.89% | SF-539 CNS -58% | UACC-257 melanoma -56% | M14 melanoma -36.8%
